Measured potencies and affinities stand elsewhere. Activity calls are given as the source filed them. No rule for the calls is given here.

A short description of the test: OVCAR4 cell viability loss – plate reader, dry powder, SA11, cytotoxicity control for PAX8 inhibitor project, dose response (AID 743150). As to conditions: series mostly up to 35 µM.
Take `C[C@H]1CN([C@@H](C)CO)C(=O)CCCn2nncc2CO[C@@H]1CN(C)C(=O)Nc1ccc(-c2cccs2)cc1`: the compound was called inactive. As to `COc1cccc(C#Cc2ccc([C@@H]3[C@@H](C#N)N(C(=O)C4CCCCC4)[C@@H]3CO)cc2)c1`, the outcome was inactive.

Consider `C[C@H](CO)N1C[C@H](C)[C@H](CN(C)C(=O)Nc2ccc(-c3cccs3)cc2)OCc2cnnn2CCCC1=O`, for which the compound was classed as inactive. Consider `CCCC#Cc1ccc([C@@H]2[C@@H](C#N)N(C(=O)C3CCCCC3)[C@H]2CO)cc1`, for which the outcome was inactive.

With `O=C(CN1C(=O)c2ccccc2S1(=O)=O)c1ccccc1Cl`, the call was inactive. For the compound `COC(=O)[C@@]1(CCS(=O)(=O)c2ccccc2)N=C(c2ccc(OCCCO)cc2)O[C@H]1c1ccccc1`, the compound was called inactive.

As to `COc1cccc(C#Cc2ccc([C@@H]3[C@H](C#N)N(C(=O)c4ccccn4)[C@H]3CO)cc2)c1`, the result was inactive. With `Cc1ccccc1OCC(=O)Nc1cccc(C(=O)O)c1`, the outcome was inactive. As to `COc1ccc(S(=O)(=O)Nc2ccc3c(c2)CC(=O)N([C@@H](C)CO)C[C@@H](C)[C@@H](CN(C)Cc2ccc(-c4ccccc4)cc2)O3)cc1`, the call was inactive. On to `N#C[C@@H]1[C@H](c2ccc(C#Cc3ccc(F)cc3)cc2)[C@@H](CO)N1C(=O)Nc1ccc(F)cc1`, for which the result was inactive. For `O=C(C[C@H]1CC[C@H]2[C@@H](COC[C@@H](O)CN2S(=O)(=O)c2cccc(Cl)c2)O1)Nc1ccc(-c2ccccc2)cc1`, the outcome was inactive. Regarding `CCc1ccc(/C=C2\SC(=S)N(CCCC(=O)N(CCO)c3ccccc3)C2=O)cc1`, the compound was classed as inactive. On to `CCSCCc1nnc(NC(=O)Nc2cccc(C(F)(F)F)c2)s1`, for which the compound was called inactive. With `O=C(CN1C(=O)c2ccccc2S1(=O)=O)c1ccc(Cl)cc1Cl`, the outcome was inactive.

On to `COCC(=O)N1[C@H](CO)[C@H](c2ccc(-c3cccnc3)cc2)[C@@H]1C#N`, for which the call was inactive. For `Cc1ccc(S(=O)(=O)Nc2ccc3c(c2)C(=O)N([C@@H](C)CO)C[C@H](C)[C@@H](CN(C)C(=O)Nc2cccc4ccccc24)OCCCC[C@@H](C)O3)cc1`, the result was inactive. As for `C[C@H](CO)N1C[C@H](C)[C@@H](CN(C)S(=O)(=O)c2ccc(-c3ccccc3)cc2)OCc2cn(nn2)CCCC1=O`, the call was inactive. For the compound `N#C[C@H]1[C@@H](c2ccc(C#Cc3cccc(F)c3)cc2)[C@@H](CO)N1C(=O)C1CCCC1`, the result was inactive.

In the case of `COc1cccc(C#Cc2ccc([C@H]3[C@@H](C#N)N(C(=O)c4ccccn4)[C@@H]3CO)cc2)c1`, the compound was called inactive.

As to `C[C@@H]1CN([C@H](C)CO)C(=O)CCCn2cc(nn2)CO[C@H]1CN(C)C(=O)Nc1ccc(-c2cccs2)cc1`, the compound was classed as inactive.

For `Cc1nc2sc(C(c3ccco3)N3CCN(C(c4ccccc4)c4ccccc4)CC3)c(O)n2n1` (stereo unspecified), the outcome was inactive. With `N#C[C@@H]1[C@@H](c2ccc(C3=CCCCC3)cc2)[C@@H](CO)N1C(=O)NC1CCCCC1`, the call was inactive. Turning to `C[C@H](CO)N1C[C@H](C)[C@@H](CN(C)S(=O)(=O)c2ccc(Cl)cc2)OCCCC[C@H](C)Oc2ccc(NS(=O)(=O)c3ccccc3)cc2C1=O`, the call was inactive.

In the case of `CN(C)CCCN(C(=O)CCOc1ccccc1)c1nc2c(F)cccc2s1`, the compound was classed as inactive.

On to `O=C1/C(=C/c2ccccc2F)SC(=S)N1CC(=O)N1CCCCC1c1cccnc1` (stereo unspecified), for which the compound was called inactive. Then `C[C@H](CO)N1C[C@H](C)[C@@H](CN(C)Cc2ccc(C(F)(F)F)cc2)Oc2ccc(NS(=O)(=O)c3ccccc3)cc2CC1=O`, with “inactive”; and `COc1cccc(C#Cc2ccc([C@@H]3[C@@H](C#N)N(C(=O)C4CCCC4)[C@@H]3CO)cc2)c1`, with “inactive”. Regarding `N#C[C@H]1[C@@H](c2ccc(C#CC3CCCCC3)cc2)[C@@H](CO)N1S(=O)(=O)c1ccccc1`, the compound was classed as inactive. On to `C[C@H](CO)N1C[C@H](C)[C@@H](CN(C)Cc2ccc(-c3ccccc3)cc2)Oc2ccc(NS(=O)(=O)c3ccccc3)cc2CC1=O`, for which the compound was classed as inactive. Consider `COc1cccc(C#Cc2ccc([C@@H]3[C@@H](C#N)N(C(=O)C4CCCCC4)[C@H]3CO)cc2)c1`, for which the compound was called inactive. Consider `CCCC#Cc1ccc([C@@H]2[C@@H](C#N)N(S(=O)(=O)c3cccc(F)c3)[C@H]2CO)cc1`, for which the outcome was inactive.
